Test results reported in PubChem BioAssay (NCATS).
Values joined by “and” are separate entries in the source; they are usually repeats but may differ in a detail not shown here. Identical values can stand only once. Results filed as inconclusive are left out. A number with no mark means an inactive call. Active and inactive are the calls of the source. Calls follow the shape of the dose curve; as a rule, active = well fitted activation curve with a large enough effect; inconclusive = small, poorly fitted or top-dose-only effect; inactive = no such curve, though single readings can be large or run the other way.

target: Cellular tumor antigen p53 (Homo sapiens) (UniProt P04637); assay: Primary qHTS for small molecule compounds that upregulate eGFP-tagged delta133p53alpha (in N-terminal) cells. (AID 2060322); settings: NCI-H358 eGFP-delta133p53alpha fluorescence, 24 h; activation: active compounds read high; also: nearly all actives have a fitted effect of over 75% in size;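 as to activation: cells pre-induced with doxycycline then dosed without doxycycline; series mostly up to about 56 µM; 0% = DMSO vehicle and 100% = reference activator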
Procedure, shortened: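 NCI-H358 cells pre-induced 24 h with 10 ng/ml doxycycline for eGFP-delta133p53alpha, plated dox-free and exposed 24 h at 37C to titrated compounds. Fixed, Hoechst-stained; gated GFP peak intensity by laser scanning cytometry, normalized to DMSO (0%) and 57.5 uM 5-azacytidine (100%).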
Potency is read from the fitted curve at half-maximal effect.

Cellular tumor antigen p53 (Homo sapiens), sequence (P04637 whole entry, looked up): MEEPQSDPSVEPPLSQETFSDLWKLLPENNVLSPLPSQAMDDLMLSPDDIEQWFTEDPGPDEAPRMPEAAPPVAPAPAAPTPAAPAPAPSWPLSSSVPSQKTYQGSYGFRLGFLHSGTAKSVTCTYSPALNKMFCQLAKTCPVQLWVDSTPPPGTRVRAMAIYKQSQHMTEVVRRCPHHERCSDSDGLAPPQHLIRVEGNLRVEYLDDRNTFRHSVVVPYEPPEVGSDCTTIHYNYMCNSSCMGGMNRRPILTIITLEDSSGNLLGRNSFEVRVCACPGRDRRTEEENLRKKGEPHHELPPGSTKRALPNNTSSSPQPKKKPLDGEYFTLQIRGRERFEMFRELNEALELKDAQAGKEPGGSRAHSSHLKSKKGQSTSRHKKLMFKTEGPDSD

SMILES	activation	Potency
CCOC(=O)c1cccnc1	-9.6%	
O=C1Cc2cc(Cl)ccc2N1	5.08%	
O=C1c2c(O)cccc2Cc2cccc(O)c21	-24.3%	
CC[C@@]1(O)C(=O)OCc2c1cc1n(c2=O)Cc2c-1nc1ccccc1c2/C=N/OC(C)(C)C		97.8 nM (active)
C[C@@H]1CCN(C(=O)CC#N)C[C@H]1N(C)c1ncnc2[nH]ccc12	-11.8%	
CC(C)C(=O)Nc1cccc(C2CN3CCSC3=N2)c1 (stereo not given)	6.69%	
CN1[C@H]2CC(OC(=O)[C@@H](CO)c3ccccc3)C[C@H]1[C@H]1O[C@H]12 (stereo not given in full)	6.53%	
CCCCCCCCCCCCCCCCCCOCC(O)CO (stereo not given)	-16.4%	
COC(=O)c1cc(Cl)c(NC(C)=O)cc1OC	11.9%	
CCCCCC(=O)O[C@]1(C(C)=O)CC[C@H]2[C@@H]3CCC4=CC(=O)CC[C@]4(C)[C@H]3CC[C@@]21C	23.2%	
COc1ccccc1OCC(O)COC(N)=O (stereo not given)	-36.8% and 17.3%	
CCOC(=O)CN1CCCC1=O	-0.837%	
CCN1CCCC1=O	10.7%	
N/C(=N\N=C\c1ccc(Cl)cc1)N/N=C/c1ccc(Cl)cc1	0%	
CC1CCC2(OC1)OC1CC3C4CCC5C[C@@H](O[C@@H]6O[C@H](CO[C@@H]7OC[C@@H](O)[C@H](O)[C@H]7O)[C@H](O)[C@H](O)[C@H]6O)CC[C@]5(C)C4CC[C@]3(C)C1C2C (stereo not given in full)	8.4%	
COc1c(N2C[C@@H]3CCCN[C@@H]3C2)c(F)cc2c(=O)c(C(=O)O)cn(C3CC3)c12	4.18%	
CC1(C)OC[C@@H](COC(=O)CCc2ccc(OC[C@@H](O)CNCCNC(=O)N3CCOCC3)cc2)O1	10%	
CN1C[C@H]2c3ccccc3Oc3ccc(Cl)cc3[C@@H]2C1	-34.8% and -0.565%	
COCc1c(C(C)C)nc(C(C)C)c(/C=C/[C@@H](O)C[C@@H](O)CC(=O)O)c1-c1ccc(F)cc1	27.7%	
Cc1ccc(N)cc1O		28200 nM (active)

SMILES	activation	Potency
CNCc1ccccc1	6.21%	
Cc1ccc2nc(NC(=O)CSc3nc4c(c(=O)n3C)SC(C)C4)sc2c1 (stereo not given)	21.2%	
COc1cc(OC)cc(-c2ccc3ncc4ccc(=O)n(-c5ccc(N6CCNCC6)c(C(F)(F)F)c5)c4c3c2)c1	-7.04%	
CO[C@H]1/C=C\O[C@@]2(C)Oc3c(C)c(O)c4c(O)c(c5c(nc6cc(C)ccn65)c4c3C2=O)NC(=O)/C(C)=C\C=C/[C@H](C)[C@H](O)[C@@H](C)[C@@H](O)[C@@H](C)[C@H](OC(C)=O)[C@@H]1C	-1.91%	
COc1cc2c3cc1Oc1cc(ccc1O)C[C@@H]1c4c(cc(OC)c(O)c4Oc4ccc(cc4)C[C@@H]3N(C)CC2)CC[N+]1(C)C	19.8%	
Cc1ccnc2c1NC(=O)c1cccnc1N2C1CC1	-6.69% and 7.43%	
CNC(=O)c1cnn(-c2nc(N)c3ncn([C@@H]4O[C@H](CO)[C@@H](O)[C@H]4O)c3n2)c1	-18.4%	
NC(=O)n1c(O)c(C(=O)c2cccs2)c2cc(Cl)ccc21	-6.21%	
CC(=O)CC(c1ccc([N+](=O)[O-])cc1)c1c(O)c2ccccc2oc1=O (stereo not given)	-10%	
O=Cc1ccc(O)c(O)c1O	-4.18%	
CCC(CC)[C@H](NC(C)=O)[C@@H]1[C@H](O)[C@@H](C(=O)O)C[C@@H]1N=C(N)N	7.36%	
CCCCCCCCCCCCCCNCCO	-16.7%	
C=C1C[C@H]2[C@@H]3C=C(C)C4=CC(=O)CC[C@]4(C)[C@H]3CC[C@]2(C)[C@@]1(OC(C)=O)C(C)=O	-0.837%	
NS(=O)(=O)c1ccc(N2CCCCS2(=O)=O)cc1	7.34%	
CCOc1ncc(F)c(=O)[nH]1	3.95%	
CCOc1ccccc1OCC1CNCCO1 (stereo not given)	-17.6%	
CCOC(=O)Oc1ccc(CCNC(=O)[C@H](CCSC)NC(C)=O)cc1OC(=O)OCC	16.4%	
O=C1C(c2[nH]c3ccccc3c2O)=Nc2ccccc21	-0.565%	
Nc1c(C(=O)Nc2ccc(F)cc2)sc2nc(-c3cccs3)cc(C(F)(F)F)c12		1530 nM (active)
CC1CCc2c(N3CCC(O)CC3)c(F)cc3c(=O)c(C(=O)O)cn1c23 (stereo not given)	5.02%	
